# Assay results: PubChem BioAssay
# Values joined by “and” are separate entries in the source; they are usually repeats but may differ in a detail not shown here. Equal entries are not always repeated. Results filed as inconclusive are left out. Active and inactive are the calls of the source. Unless noted, cut-off not given; nearly all actives show AC50 up to about 26 µM.
# Assays:
# [1] = growth inhibition of DIPG glioma cells, dose response, cell-based, SU-DIPG-XVII, MIPE5.0, CellTiter-Glo, qHTS (AID 1347060); conditions: SU-DIPG-XVII viability, CellTiter-Glo ATP luminescence;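 on AC50: cells exposed to compound for 48 hours before viability readout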
# [2] = growth inhibition of DIPG glioma cells, dose response, cell-based, SU-DIPG-XIII, MIPE5.0, CellTiter-Glo, qHTS (AID 1347064; cut-off not given, nearly all actives have AC50 up to about 23 µM;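 on AC50: cells exposed to compound for 48 hours before the viability read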); conditions: SU-DIPG-XIII viability, CellTiter-Glo ATP luminescence
# [3] = SU-DIPG-XXV glioma cell viability, MIPE5.0 library, qHTS (AID 1347068; cut-off not given, nearly all actives have IC50 up to about 30 µM)
# [4] = viability loss in pontine glioma line – cell-based, SU-DIPG-XXV, MIPE5.0, CellTiter-Glo, qHTS, dose response (AID 1347065); conditions: CellTiter-Glo ATP luminescence;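 further: cells exposed to compound for 48 hours before ATP readout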
# [5] = JHH-DIPG-1 glioma cell viability, MIPE5.0 library, CellTiter-Glo luminescence, qHTS (AID 1347067); conditions: JHH-DIPG-1 glioma viability, CellTiter-Glo ATP luminescence;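 further: cells exposed to compound for 48 hours before readout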
# [6] = circadian clock period modulators, cell-based, LOPAC library, luminescence reporter (AID 2774; call rule not given here;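 further: values are relative to mean of DMSO wells on each plate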); conditions: circadian reporter cells, at 7 µM, actives lie on both sides
# [7] = hESC survival regulators, cell-based (AID 493140; call rule not given here;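 further: cells exposed to compounds for four days before counting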); conditions: human embryonic stem cell survival screen; stronger effect = higher value
# [8] = liver-stage malaria parasite growth inhibition, primary screen, cell-based, HepG2, luciferase luminescence, HepG2 viability (AID 624349; in the data active means parasite load remaining mostly below about 12%, no sharp cut-off; inactive means mostly above about 10%;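 further: 100% = mean of DMSO negative control wells on the same plate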); conditions: P. berghei liver stage in HepG2, luciferase luminescence, concentration not given here; parasite load remaining: stronger effect = lower value; viability: measured here: HepG2 viability without parasites
# [9] = test system: Hepatitis C virus NS3 helicase; test: HCV NS3 helicase inhibitors, primary screen, biochemical, fluorescence polarization, LOPAC1280 library (AID 687035; in the data active means inhibition above about 37%); conditions: Purified HCV NS3 helicase, Cy5-dT15 ssDNA binding fluorescence polarization; stronger effect = higher value; concentration not given here
# [10] = Cy5 fluorescence quenching or enhancement artefacts, artefact control for HCV NS3 helicase inhibitor project, biochemical, LOPAC1280 (AID 687037; call rule not given here); conditions: Cy5-DNA-NS3h complex fluorescence interference counterscreen
# [11] = sensitizers of A549 cells to miR-34 induction, primary screen, imaging, A549 dox-inducible miR-34, nuclei and caspase counts (AID 1347080;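 active means compounds whose cell count with miR-34 switched on is under 0.7 times the count with it off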); conditions: A549 miR-34 inducible, Hoechst nuclei count, 48 h
# [12] = inhibitors of Cryptococcus chitosan production, flow cytometry, Cibacron Brilliant Red staining (AID 1347148; call rule not given here;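 further: compound exposure lasted three days at 37 degrees C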); conditions: Cryptococcus neoformans chitosan, stronger effect = lower value; at 10 µM unless noted
# [13] = phospholipid biosynthesis inhibitors in animal cells, primary screen, cell-based, LOPAC library, screen 4 (AID 1347384; call rule not given here); conditions: phospholipid biosynthesis inhibition screen, at 10 µM
# [14] = viability rescue of complex I mutant cybrids, primary screen, cell-based, galactose medium, ATP luminescence (AID 1645843;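 active means z-score of at least 1.8 in each of two replicates, scored against plate mean and spread of sample wells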;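 further: positive z means more ATP and so rescue of galactose-driven cybrid death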); conditions: complex I mutant cybrid cells, 72 h, stronger effect = higher value
# [15] = survival rescue of mitochondrial mutant cells in low glucose, primary screen, MELAS cybrids, Rieske KO mouse fibroblasts, CellTiter-Glo (AID 1508586;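 active means mean z-score across replicates of 1.96 or higher in either the MELAS or the Rieske mutant cell line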;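 further: z relative to plate mean and SD of compound and empty wells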)
# [16] = ovarian cancer cell viability with rucaparib, profiling panel, oncology-focused library, rucaparib conditional (AID 1508598;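 active means normalized viability below 100% at a tested concentration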); conditions: patient-derived ovarian cancer cells, CellTiter-Glo viability, 144 h, stronger effect = lower value
# [17] = SU-DIPG-VI glioma cell viability, MIPE4.0 library, CellTiter-Glo luminescence, qHTS (AID 1347066; cut-off not given, nearly all actives have AC50 up to about 30 µM;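 further: cells exposed to compound for 48 hours before readout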); conditions: CellTiter-Glo ATP luminescence
# [18] = stronger effect = lower value, cell number ratio, induced over uninduced
# [19] = measured here: relative caspase fold change +Dox/-Dox
# [20] = measured here: total cells with miR-34 induction, stronger effect = lower value
# [21] = measured here: total cells without miR-34 induction
# [22] = MELAS cybrid survival, CellTiter-Glo 48 h, stronger effect = higher value
# [23] = Rieske KO mouse fibroblast survival, CellTiter-Glo 72 h
structure (smiles),measurement,setting,value
CCS(=O)(=O)c1ccc2oc(-c3ccc4ccccc4c3)nc2c1,outcome,[1],inactive
same,outcome,[2],inactive
same,outcome,[3],inactive
COc1ccc(Oc2cc(NCCC(F)(F)F)c3ncc(-c4ccc(C(=O)NC5CC5)c(C)c4)n3n2)c(F)c1F,AC50,[1],0.059 µM (active)
same,AC50,[4],0.372 µM (active)
NC1CCCN(c2c(/C=C3\SC(=O)NC3=O)cccc2-c2ccccc2)C1 (configuration not stated),outcome,[1],inactive
same,outcome,[2],inactive
same,outcome,[5],inactive
same,outcome,[3],inactive
Cc1nc2ccc(-n3ncc(C(=O)c4cc5ccccc5[nH]4)c3N)cc2[nH]1,AC50,[1],0.468 µM (active)
same,AC50,[4],0.833 µM (active)
O=S(=O)(c1cccc2c(I)cccc12)N1CCCNCC1,period change,[6],0.03 h (inactive)
same,survival,[7],70.8 (inactive)
same,parasite load remaining,[8],33.8% (inactive)
same,viability,[8],77.3%
same,inhibition,[9],-1% (inactive)
same,fluorescence ratio (interference),[10],0.9 (inactive)
same,outcome,[1],inactive
same,outcome,[2],inactive
same,outcome,[5],inactive
same,fold change,[11]; [18],0.977 (inactive) and 0.963 (inactive)
same,fold change,[11]; [19],0.686 and 1.04
same,cell count,[11]; [20],7130 and 3010
same,cell count,[11]; [21],7300 and 3130
same,fold fluorescence,[12],13.8 [at 120.1 µM] (inactive)
same,outcome,[13],inactive
same,z-score,[14],-0.91 (inactive)
CCn1nc(C2CCN(C(=O)CCO)CC2)nc1-c1cnc(N)c(-c2nnc(C(C)(C)C)o2)n1,AC50,[1],5.9 µM (active)
same,AC50,[4],2.09 µM (active)
CC(C)Oc1ccc(-c2nc(-c3cccc4c3CC[C@@H]4NCCO)no2)cc1C#N,AC50,[1],20.9 µM (active)
same,AC50,[4],16.6 µM (active)
COc1ccc2c(c1)[C@]1(C[C@H]1c1ccc3c(/C=C/c4ccc(CN5C[C@@H](C)O[C@@H](C)C5)cc4)n[nH]c3c1)C(=O)N2,AC50,[1],4.17 µM (active)
same,AC50,[4],0.0417 µM (active)
Cc1ccc(C2=Nc3ccc(Cl)cc3OC2)cc1,outcome,[1],inactive
same,outcome,[2],inactive
same,outcome,[3],inactive
CCOC(=O)c1ccnc(CNCC(=O)N(CC)CCN(C)C)c1,outcome,[1],inactive
same,outcome,[2],inactive
same,outcome,[3],inactive
CC1=C2[N-][C@H]([C@H](CC(N)=O)[C@@]2(C)CCC(=O)NC[C@@H](C)OP(=O)([O-])O[C@H]2[C@@H](O)[C@@H](n3cnc4cc(C)c(C)cc43)O[C@@H]2CO)[C@]2(C)N=C(C(C)=C3N=C(C=C4N=C1[C@@H](CCC(N)=O)C4(C)C)[C@@H](CCC(N)=O)[C@]3(C)CC(N)=O)[C@@H](CCC(N)=O)[C@]2(C)CC(N)=O.O.[Co+2],outcome,[1],inactive
same,outcome,[4],inactive
CN1C(=O)c2sccc2N(C)c2nc(Nc3ccc(S(N)(=O)=O)cc3)ncc21,AC50,[1],14.8 µM (active)
same,AC50,[4],3.72 µM (active)
Cn1c(=O)c(-c2c(Cl)cccc2Cl)cc2cnc(Nc3cccc(C(=O)O)c3)nc21,AC50,[1],1.48 µM (active)
same,AC50,[2],2.35 µM (active)
same,outcome,[3],inactive
Cn1cc(-c2ccc3c(c2)CCN3C(=O)Cc2cccc(C(F)(F)F)c2)c2c(N)ncnc21,outcome,[1],inactive
same,outcome,[2],inactive
same,outcome,[5],inactive
same,outcome,[3],inactive
same,fold change,[11]; [18],0.811 (inactive)
same,fold change,[11]; [19],0.484
same,cell count,[11]; [20],4720
same,cell count,[11]; [21],5820
same,z-score,[15]; [22],-0.412 (inactive)
same,z-score,[15]; [23],-1.76
same,viability,"[16]; at 0.000305 µM, OCI-C5x cells, with rucaparib 10 µM, 100% = cells with rucaparib alone",120% (inactive)
same,viability,"[16]; at 0.000305 µM, OCI-C5x cells, without rucaparib",118% (inactive)
same,viability,"[16]; at 0.000305 µM, OCI-P5x cells, with rucaparib 20 µM, 100% = cells with rucaparib alone",89.4% (active)
same,viability,"[16]; at 0.000305 µM, OCI-P5x cells, without rucaparib",96.4% (active)
same,viability,"[16]; at 0.00122 µM, OCI-C5x cells, with rucaparib 10 µM, 100% = cells with rucaparib alone",116% (inactive)
same,viability,"[16]; at 0.00122 µM, OCI-C5x cells, without rucaparib",114% (inactive)
same,viability,"[16]; at 0.00122 µM, OCI-P5x cells, with rucaparib 20 µM, 100% = cells with rucaparib alone",90.8% (active)
same,viability,"[16]; at 0.00122 µM, OCI-P5x cells, without rucaparib",99.7% (active)
same,viability,"[16]; at 0.00488 µM, OCI-C5x cells, with rucaparib 10 µM, 100% = cells with rucaparib alone",116% (inactive)
same,viability,"[16]; at 0.00488 µM, OCI-C5x cells, without rucaparib",115% (inactive)
same,viability,"[16]; at 0.00488 µM, OCI-P5x cells, with rucaparib 20 µM, 100% = cells with rucaparib alone",92.8% (active)
same,viability,"[16]; at 0.00488 µM, OCI-P5x cells, without rucaparib",101% (inactive)
same,viability,"[16]; at 0.0195 µM, OCI-C5x cells, with rucaparib 10 µM, 100% = cells with rucaparib alone",107% (inactive)
same,viability,"[16]; at 0.0195 µM, OCI-C5x cells, without rucaparib",114% (inactive)
same,viability,"[16]; at 0.0195 µM, OCI-P5x cells, with rucaparib 20 µM, 100% = cells with rucaparib alone",98% (active)
same,viability,"[16]; at 0.0195 µM, OCI-P5x cells, without rucaparib",107% (inactive)
same,viability,"[16]; at 0.0781 µM, OCI-C5x cells, with rucaparib 10 µM, 100% = cells with rucaparib alone",106% (inactive)
same,viability,"[16]; at 0.0781 µM, OCI-C5x cells, without rucaparib",113% (inactive)
same,viability,"[16]; at 0.0781 µM, OCI-P5x cells, with rucaparib 20 µM, 100% = cells with rucaparib alone",88% (active)
same,viability,"[16]; at 0.0781 µM, OCI-P5x cells, without rucaparib",101% (inactive)
same,viability,"[16]; at 0.313 µM, OCI-C5x cells, with rucaparib 10 µM, 100% = cells with rucaparib alone",109% (inactive)
same,viability,"[16]; at 0.313 µM, OCI-C5x cells, without rucaparib",125% (inactive)
same,viability,"[16]; at 0.313 µM, OCI-P5x cells, with rucaparib 20 µM, 100% = cells with rucaparib alone",79.9% (active)
same,viability,"[16]; at 0.313 µM, OCI-P5x cells, without rucaparib",107% (inactive)
same,viability,"[16]; at 1.25 µM, OCI-C5x cells, with rucaparib 10 µM, 100% = cells with rucaparib alone",123% (inactive)
same,viability,"[16]; at 1.25 µM, OCI-C5x cells, without rucaparib",144% (inactive)
same,viability,"[16]; at 1.25 µM, OCI-P5x cells, with rucaparib 20 µM, 100% = cells with rucaparib alone",74.9% (active)
same,viability,"[16]; at 1.25 µM, OCI-P5x cells, without rucaparib",109% (inactive)
same,viability,"[16]; at 5 µM, OCI-C5x cells, with rucaparib 10 µM, 100% = cells with rucaparib alone",7.91% (active)
same,viability,"[16]; at 5 µM, OCI-C5x cells, without rucaparib",79% (active)
same,viability,"[16]; at 5 µM, OCI-P5x cells, with rucaparib 20 µM, 100% = cells with rucaparib alone",53% (active)
same,viability,"[16]; at 5 µM, OCI-P5x cells, without rucaparib",69.3% (active)
CONC(=O)Nc1ccc(-c2sc3c(c2CN(C)Cc2ccccc2)c(=O)n(-c2ccccc2)c(=O)n3Cc2c(F)cccc2F)cc1,outcome,[1],inactive
same,outcome,[2],inactive
same,outcome,[3],inactive
CNC(=O)[C@H](Cc1c[nH]c2ccccc12)NC(=O)[C@@H](CC(=O)NO)CC(C)C,outcome,[1],inactive
same,outcome,[2],inactive
same,outcome,[5],inactive
same,outcome,[3],inactive
same,fold change,[11]; [18],1.03 (inactive)
same,fold change,[11]; [19],0.925
same,cell count,[11]; [20],4790
same,cell count,[11]; [21],4630
same,fold fluorescence,[12],4.97 [at 128.7 µM] (inactive)
Cc1cc2c(F)c(Oc3ncnn4cc(OCC(C)OC(=O)C(C)N)c(C)c34)ccc2[nH]1 (configuration not stated),AC50,[1],16.6 µM (active)
same,AC50,[2],16.6 µM (active)
same,fold change,[11]; [18],1.09 (inactive)
same,fold change,[11]; [19],0.564
same,cell count,[11]; [20],4840
same,cell count,[11]; [21],4460
same,z-score,[15]; [22],0.128 (inactive)
same,z-score,[15]; [23],1.06
Cc1cccc(Nc2nc(N[C@@H]3CCCC[C@@H]3N)ncc2C(N)=O)c1,AC50,[1],18.6 µM (active)
same,AC50,[4],18.6 µM (active)
Cc1c(F)cc(C(=O)NC2CC2)cc1-c1ccc(C(=O)NCC(C)(C)C)cn1,outcome,[1],inactive
same,outcome,[2],inactive
same,outcome,[5],inactive
same,outcome,[3],inactive
same,fold change,[11]; [18],0.832 (inactive)
same,fold change,[11]; [19],0.447
same,cell count,[11]; [20],7400
same,cell count,[11]; [21],8890
same,z-score,[15]; [22],-0.46 (inactive)
same,z-score,[15]; [23],0.488
Nc1n[n+]([O-])c2ccccc2[n+]1[O-],outcome,[1],inactive
same,outcome,[2],inactive
same,outcome,[3],inactive
Cc1noc(-c2ccc(-c3ccc(C4(C(=O)O)CC4)cc3)cc2)c1NC(=O)O[C@H](C)c1ccccc1,AC50,[1],23.5 µM (active)
same,AC50,[4],23.5 µM (active)
CC(=O)N1CCN(c2ccc(NC(=O)Cc3cnc(-c4ccnc(F)c4)c(C)c3)nc2)CC1,outcome,[1],inactive
same,outcome,[4],inactive
same,outcome,[5],inactive
same,outcome,[3],inactive
O=C1NC(=O)[C@@H](c2c[nH]c3ccccc23)[C@H]1c1cn2c3c(cccc13)CCC2,AC50,[1],0.525 µM (active)
same,AC50,[4],0.742 µM (active)
same,AC50,[5],1.66 µM (active)
COc1ccc2c(c1)CC[C@@H](CN(C)CC(=O)O)[C@H]2c1ccccc1,outcome,[1],inactive
same,outcome,[4],inactive
same,outcome,[17],inactive
same,outcome,[5],inactive
same,outcome,[3],inactive
